Reference: PubChem BioAssay AID538 (PCMD, 2006)
The campaign covered roughly 62,000 compounds. About 100 (0.16%) were called active. This is one part of a sample in which actives are shown more often than they occur. A number with no mark means an inactive call.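 How the source made its calls: active means inhibition above 20% in each of the two 10-compound mixture wells holding the compound; inactive means the rest.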

Each compound was assayed against Complement C1s subcomponent (Homo sapiens) (UniProt P09871) (assay: human C1s inhibition by compound pools – biochemical, 10-compound mixtures, primary screen (AID 538;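 further: 0% = enzyme wells lacking compound mixture and 100% = no-enzyme blank wells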)). Conditions: purified C1s, fluorogenic AMC substrate, pooled mixtures; screened at 5 µM (by protocol).
Sequence of Complement C1s subcomponent (Homo sapiens) (P09871 16-437 limits assumed): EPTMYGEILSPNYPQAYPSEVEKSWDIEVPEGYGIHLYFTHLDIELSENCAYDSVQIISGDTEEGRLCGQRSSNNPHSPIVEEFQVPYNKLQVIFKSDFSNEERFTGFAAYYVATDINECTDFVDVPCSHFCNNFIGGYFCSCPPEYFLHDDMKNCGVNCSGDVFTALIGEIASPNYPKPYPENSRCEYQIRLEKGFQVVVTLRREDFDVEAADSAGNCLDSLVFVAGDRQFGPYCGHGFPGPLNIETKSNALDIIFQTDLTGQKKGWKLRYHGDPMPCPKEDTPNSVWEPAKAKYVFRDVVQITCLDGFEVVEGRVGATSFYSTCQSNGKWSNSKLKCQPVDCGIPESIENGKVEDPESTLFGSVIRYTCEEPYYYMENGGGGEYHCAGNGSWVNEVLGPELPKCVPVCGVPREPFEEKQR
Sequence of Complement C1s subcomponent (Homo sapiens) (P09871 438-688 limits assumed): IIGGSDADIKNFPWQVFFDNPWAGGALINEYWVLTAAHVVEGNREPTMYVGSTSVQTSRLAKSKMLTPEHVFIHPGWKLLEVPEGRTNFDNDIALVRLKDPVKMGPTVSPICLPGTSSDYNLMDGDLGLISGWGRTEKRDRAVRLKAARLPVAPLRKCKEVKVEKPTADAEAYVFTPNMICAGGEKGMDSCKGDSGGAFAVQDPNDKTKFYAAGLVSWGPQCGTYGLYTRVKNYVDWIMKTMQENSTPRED

| SMILES | mean inhibition % of two 10-compound mixtures (hits give high values) |
| --- | --- |
| O=C1c2ccccc2C(O)N1Cc1ccccc1 (stereo not drawn) | -43.8% |
| Cn1nc(-c2ccc(Cl)cc2)c2cc(C(=O)NCc3ccco3)sc21 | 10.9% |
| COC(=O)c1nc(NC(=O)c2ccc(Cl)cc2)n[nH]1 | 12.2% |
| CC1CCN(C(=O)Cn2cc(C(=O)c3ccco3)c3ccccc32)CC1 | -1.29% |
| O=C(c1cccc(S(=O)(=O)N2CCOCC2)c1)N1CCOCC1 | 13.9% |
| CCC/C(O)=C1\C(=O)CC(C)(C)CC1=Nc1ccccc1OC | 9.67% |
| CC(C)c1cc(C(=O)O)on1 | -17.9% |
| Cc1cc(N2C(=O)C(=O)/C(=C(/O)c3ccc(Cl)cc3)C2c2cccc(Br)c2)no1 (stereo not drawn) | 11.8% |
| COc1c(Br)cc2c(C)c(C(=O)N3CCOCC3)oc2c1Br | 2.58% |
| Oc1ccc(Cl)cc1/C=N/c1nc2ccccc2[nH]1 | 5.15% |
| CC1OC2C(OC1C)N(S(C)(=O)=O)CCN2S(C)(=O)=O (stereo not drawn) | 6.29% |
| COc1ccccc1NC1=NC2(CCCC2)N=C(N)N1 | -18.3% |
| CCCCCC(=O)Nc1ccc2oc(-c3ccncc3)nc2c1 | -5.25% |
| O=S(=O)(NCCOc1cccc2cccnc12)c1ccc(F)cc1 | 8.29% |
| C#CCN1C(=O)C(O)(CC(=O)c2cc(OC)ccc2OC)c2ccccc21 (stereo not drawn) | 11.6% |
| CCOC(=O)C1C(=O)OC2(CCCC2)C1C(=O)OCC (stereo not drawn) | 0.585% |
| COc1ccc(S(=O)(=O)Nc2c(C)n(C)n(-c3ccccc3)c2=O)cc1 | -40.7% |
| O=C(O)COc1nsnc1N1CCOCC1 | -1.36% |
| CCCc1cc(=O)[nH]c(SCc2ccc(C#N)cc2)n1 | -9.73% |
| COC(=O)c1ccccc1NC(=O)CSc1ccccn1 | -21.1% |
| CCNc1nc(SCCOc2ccccc2)nc(N(C)C)n1 | 3.09% |
| CN1CCCc2cc(C#N)c(=O)[nH]c21 | -74.4% |

| SMILES | mean inhibition % of two 10-compound mixtures (hits give high values) |
| --- | --- |
| O=c1[nH]nc(CSCc2ccccc2Cl)[nH]1 | -7.92% |
| O=S(=O)(CCc1nc2ccccc2o1)c1ccc(Cl)cc1 | 1.62% |
| O=C1CC(c2cccc(Br)c2)C2=C(CCCC2=O)N1 (stereo not drawn) | 17.2% |
| CCOC(=O)CCc1c(C)c2ccc(OCc3nn[nH]n3)c(C)c2oc1=O | -25% |
| CCCN(CCC)C(=O)C1c2ccccc2Oc2ccccc21 | -0.445% |
| COC(=O)c1ccc(Oc2nc(NC(C)C)nc(SC)n2)cc1 | -1.35% |
| Cc1nc2ccccc2c2oc(C(=O)NCC3CCCO3)cc12 (stereo not drawn) | -97.9% |
| CC(C)(C)NC(=O)C(c1ccco1)N(Cc1ccc2c(c1)OCO2)C(=O)Cn1nnc2ccccc21 (stereo not drawn) | 22% (active) |
| O=S(=O)(NCc1ccccn1)c1ccc(Br)s1 | -20.3% |
| Cc1ccc(C2CC(=O)NC(SCC(=O)OCc3ccccc3)=C2C#N)o1 (stereo not drawn) | -61.3% |
| COc1ccccc1-c1cc(C(=O)NCCCn2ccnc2)no1 | 9.65% |
| CCOC(=O)n1c(SCC(=O)N(CC)CC)nc2ccccc21 | 12.2% |
| Cc1ccc(CNC(=O)C2CC(=O)N(C3CCCCCCC3)C2)cc1 (stereo not drawn) | -34.1% |
| Cc1nnc(NC(=O)CCC(=O)N2CCC(C)CC2)s1 | 4.7% |
| CC1(C)CC(=O)C=C(NCc2ccncc2)C1 | -4.76% |
| COC(=O)COc1ccc2oc(=O)cc(C)c2c1 | 10.3% |
| Cc1cc(NC(=O)COn2nnc3ccccc32)no1 | 0.88% |
| CC(C)C(NC(=O)c1cccc(S(=O)(=O)N2CCOCC2)c1)C(=O)NCCc1ccccn1 (stereo not drawn) | -12.8% |
| COc1ccc(-n2c(SCC(=O)NCc3cccs3)nnc2-c2ccoc2C)cc1 | 1.91% |
| CCCc1cc(=O)n2[nH]c(SCc3ccccc3)nc2n1 | -2.75% |
| Cc1nc(Nc2ccc3c(c2)OCCO3)c2nnn(Cc3ccccc3Cl)c2n1 | -7.66% |
| CCOC(=O)COc1ccc(Cl)cc1C1NC(=O)NC(C)=C1C(C)=O (stereo not drawn) | -13% |

| SMILES | mean inhibition % of two 10-compound mixtures (hits give high values) |
| --- | --- |
| COc1cc2c(cc1OC)C(c1ccncc1)CC(=O)N2 (stereo not drawn) | -11.7% |
| COC(=O)C(C)Sc1ccc2nnc(-c3cccc(F)c3)n2n1 (stereo not drawn) | -5.87% |
| CCCS(=O)(=O)N1CCC(C(=O)NCCCN(C)Cc2ccccc2)CC1 | 2.46% |
| COCCNC(=O)C(c1ccc(C)o1)N(Cc1ccccc1)C(=O)Cn1nnc2ccccc21 (stereo not drawn) | -0.43% |
| O=C(Cn1cnc2c(cnn2-c2ccccc2)c1=O)NCc1ccccc1 | 4.69% |
| O=C(NCc1ccco1)c1sc2cccc(F)c2c1Cl | 3.97% |
| O=S(=O)(/C=C/c1ccccc1)NCCc1ccccn1 | -2.77% |
| COc1cccc(N2C(=O)CC(N3CCN(S(=O)(=O)c4ccccc4)CC3)C2=O)c1 (stereo not drawn) | -26.5% |
| COc1cc(C(O)c2nc3ccccc3n2C)cc(OC)c1OC (stereo not drawn) | -4.52% |
| Clc1ccc(Cn2ncc3c(NCc4cccnc4)ncnc32)cc1 | 3.33% |
| Cn1c(SCC(=O)N2CCOCC2)nnc1-c1ccc(NC(=O)c2ccccc2F)cc1 | 3.6% |
| CCCC(C(=O)N1CCOCC1)N1C(=O)C2C3C=CC(C3)C2C1=O (stereo not drawn) | -8.34% |
| CCCn1c(SCC(=O)c2ccc3c(c2)OCCO3)nnc1C(C)C | -7.42% |
| Cc1ccc2c(c1)c1ncn(CCC3=CCCCC3)c(=O)c1n2C | 2.97% |
| O=C(C(Cc1ccccc1)n1cccc1)N1CCN(C2CCCCC2)CC1 (stereo not drawn) | 11.2% |
| Cc1ccc(C(=O)N(CN2CCCC2=O)c2ccc(F)cc2)cc1 | 5.52% |
| COc1ccc(C)cc1-n1nnnc1SCC(=O)c1cc(C)n(Cc2ccco2)c1C | 11.7% |
| CC(=O)c1c(C)[nH]c(C(=O)NCCCN2CCCC2)c1C | 13.1% |
| CC(=O)N1CCN(c2cccc(C)c2C)CC1 | 6.81% |
| C=CCn1c(SCn2nnc3ccccc3c2=O)nnc1-c1ccc(Cl)cc1 | 9.21% |
| Cc1ccc(NC(=O)N2CCC(C(=O)NCc3ccc(F)cc3)CC2)cc1 | 26.6% |
| CC(C)COC(=O)c1ccc(NC(=O)C2C3C=CC(C3)C2C(=O)O)cc1 (stereo not drawn) | -22.9% |

| SMILES | mean inhibition % of two 10-compound mixtures (hits give high values) |
| --- | --- |
| CCCCN(C)C(=O)c1ccc2c(c1)N(CC)C(=O)c1ccccc1S2(=O)=O | 5.62% |
| CC(=O)Nc1ccc(NC(=O)CN2CCCC(C)C2)c(Cl)c1 (stereo not drawn) | 8.18% |
| CCCCCOC(=O)NCCOC(=O)Nc1ccc(C(=O)OCC)cc1 | 1.11% |
| CCOC(=O)C(CCOc1cccc(CC)c1)C(=O)OCC | -10.1% |
| Cc1ccccc1C(=O)NCCN=C1NS(=O)(=O)c2ccccc21 | -24.8% |
| Cc1ccccc1-c1ccc(Nc2ccc(C(=O)N3CCOCC3)cc2)nn1 | 16% |
| COc1cccc(OCC(=O)Nc2ccccc2C(N)=O)c1 | 16.6% |
| CCC(=O)Nc1cccc(NC(=O)CSc2nnnn2C2CCCC2)c1 | 2.81% |
| CN1CCN(C(=O)c2ccc(NS(=O)(=O)c3ccccc3)cc2)CC1 | 9.96% |
| CCn1ncc(C2=NOC(C(=O)Nc3ccccc3C(=O)OC)C2)c1C (stereo not drawn) | 1.96% |
| C#CC(C)(C)NC(=O)CSc1nc2c(c(=O)n(C)c(=O)n2C)n1CCCC | 1.95% |
| Cc1ccc(OCC(=O)Nc2ccc(-c3nc4ncccc4o3)cc2)cc1 | -66.2% |
| N#Cc1cccc(NC(=O)CCC2CCCC2)c1 | -2.16% |
| COc1ccc(C(=O)Nc2c(N)nc(SCC(=O)N3CCC(C)CC3)[nH]c2=O)cc1OC | -31.6% |
| CCOc1ccc(S(=O)(=O)N(CC(=O)O)c2ccccc2)cc1 | -11.4% |
| c1cc(-c2nn[nH]n2)ccc1CN1CCCCC1 | 14.2% |
| CCOc1ccc(-c2nnn(CC(=O)N3CCN(c4ccc(F)cc4)CC3)n2)cc1OCC | -19.4% |
| COc1ccc(-n2c(SCC(=O)Nc3ccc4c(c3)OCO4)nnc2C(C)N2CCCCC2)cc1 (stereo not drawn) | -12.3% |
| CCCC1C(c2ccccc2)C(C#N)(C#N)C2(C#N)CC1(N)NC2=O (stereo not drawn) | 13.4% |
| CCOC(=O)C1Cn2c(nc3c(c2=O)C(C)(CC)Cc2ccccc2-3)S1 (stereo not drawn) | -5.78% |
| Cc1c(C(=O)NCC2CCCO2)sc2nc(-c3ccccc3)cn12 (stereo not drawn) | 0.595% |
| O=C(NCCCN1CCOCC1)c1cc(-c2ccc(Cl)cc2)on1 | 4.71% |

| SMILES | mean inhibition % of two 10-compound mixtures (hits give high values) |
| --- | --- |
| CC(CN1CCCCC1)OC(=O)c1ccccc1Cl (stereo not drawn) | 2.23% |
| CCc1cc(Br)ccc1NC(=O)C1CCCO1 (stereo not drawn) | 4.52% |
| O=C(C1=C(O)C(=O)N(Cc2ccccc2)C1c1cccnc1)c1ccco1 (stereo not drawn) | 3.85% |
| C=CCn1c(SCc2csc(C)n2)nc2scc(-c3ccc(C)o3)c2c1=O | -5.96% |
| C=C(C)COc1ccc(-c2n[nH]c(C)c2-c2ccccc2OC)c(O)c1 | 15.7% |
| O=C(CSc1nc2cc3c(cc2c(=O)n1CCC1=CCCCC1)OCO3)NCc1ccco1 | 2.65% |
| Cc1ccc(-c2nc(COC(=O)c3c(C)noc3C)cs2)cc1 | 3.81% |
| Cn1c(=O)c2c(nc(SCC(=O)Nc3ccccc3N3CCCCC3)n2C)n(C)c1=O | -17.6% |
| CCNC(=O)N1CCNC(=O)C1CC(=O)Nc1ccc(C(=O)OCC)cc1 (stereo not drawn) | -35.7% |
| O=C(CS(=O)(=O)c1cn(Cc2cccc(F)c2)c2ccccc12)N1CCCCC1 | -0.735% |
| CC(C)(C)C(=O)CCN1C(=O)C2(OCCO2)c2ccccc21 | 10.6% |
| Cn1c(SCC(=O)Nc2cccc(NC(=O)c3cccs3)c2)nnc1-c1ccncc1 | -18.6% |
| O=C(O)CCSc1nnc(-c2ccccc2)n1-c1ccccc1 | -30.3% |
| COCCCNC(=O)COc1cc(C)c(Cl)c(C)c1 | -0.425% |
| CCOC(=O)c1nnn(-c2nc(OC)nc(N(C)C)n2)c1-c1ccccc1 | -30.1% |
| CCOC(=O)CCC(=O)OCC(=O)NC(C)C1CC2CCC1C2 (stereo not drawn) | -1.13% |
| O=C(O)c1cc(S(=O)(=O)N2CCCCCC2)c(Cl)cc1Cl | -41% |
| Cc1ccccc1CSc1nnc(Cn2c(=O)sc3ccccc32)n1C | 4.08% |
| CC(=O)Nc1ccc(S(=O)(=O)N2CCSCC2)cc1 | 10.8% |
| CCCn1c(=O)c2ccccc2n2c(SCC(=O)/C(C#N)=C(\C)N)nnc12 | -0.9% |
